# Assay results as given in PubChem BioAssay (NCI).
# Compounds without any hit were thinned out: in the full panel of roughly 79,000, 15% have a hit. Unmarked numbers belong to inactive results. Active and inactive are the calls of the source. Rule as the data show it: active = growth inhibition above about 70%; inactive = the rest.
# Experiment: NCI Yeast Anticancer Drug Screen. Data for the rad50 strain (AID 155);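 also: 0% = growth of vehicle-only cultures of the same strain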
# Conditions: S. cerevisiae rad50 strain growth inhibition; at 50.0 µM (retest, dose inferred, filed as 5.0); hits give high values
# In short: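 Vehicle-treated cultures provide the reference for the growth inhibition reported for compound-exposed, repair-deficient yeast.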
row,Compound,growth inhibition
1,N#C/C(=N\O)C(N)=O,87% (active)
2,COc1ccc(C(N)=O)cc1,2%
3,CC1=C(/C=C/C(C)=C/C(=O)O)C(C)(C)CCC1,67%
4,CC(=O)Oc1c(Br)cc(Br)cc1C(OC(C)=O)OC(C)=O,96% (active)
5,CCCCCCN(CCCCCC)CCCCCCCCCCCO,98% (active)
6,COc1cccc(NC(=O)c2c(SC)n[nH]c2N)c1,99% (active)
7,O=C(O)/C=C\C(=O)NNc1ccccc1,96% (active)
8,Oc1ccc(Cc2cccc(Cl)c2)c(O)c1,92% (active)
9,C=COC(=O)c1ccccc1C(=O)OCCCC,22%
10,O=C(O)c1ccc(-c2ccccc2)cc1,80% (active)
11,N#CC(c1ccccc1)C(c1ccccc1)c1ccccc1 (stereo not drawn),67%
12,CC(C)(C)c1cc([N+](=O)[O-])c(O)c([N+](=O)[O-])c1,89% (active)
13,CSC(SC)=C(C#N)C(=O)Nc1cccc(Cl)c1,97% (active)
14,CCOC(=O)C(NC(C)=O)C(=O)c1ccccc1 (stereo not drawn),6%
15,O=[N+]([O-])/C=C/c1cccs1,98% (active)
16,C/C(=N\Nc1ccc(Cl)cc1)C(=O)O,97% (active)
17,CC(=O)Nc1ccc(/C=N/NC(=S)NCC(C)C)cc1,10%
18,CCCCN(CCCC)C(=O)C(C)OC(C)=O (stereo not drawn),25%
19,C=CCCCCCCCCC(=O)NN,92% (active)
20,C1CCC(CCCc2nn[nH]n2)CC1,53%

row,Compound,growth inhibition
1,CSS(C)(=O)=O,98% (active)
2,Clc1ccc(-n2ncc3c(Cl)nc(Cl)nc32)cc1,99% (active)
3,C(CCc1nn[nH]n1)CCC1CCCCC1,98% (active)
4,Oc1ccc(/C=C/c2ccc(Cl)cc2)cc1,97% (active)
5,Cc1ccc2[nH]cc(CC(=O)O)c2c1,99% (active)
6,CN(C)c1cc(N)c(Cc2c(N)cc(N(C)C)cc2Cl)c(Cl)c1,97% (active)
7,O=C1c2ccccc2-c2ccc(O)cc21,95% (active)
8,CC(=O)Oc1ccc(OC(C)=O)c2c1CC=CC2,2%
9,O=c1c2ccccc2ncn1O,93% (active)
10,CC(C)(C)C(=O)CC(c1ccccc1)c1ccccc1,20%
11,Cc1cccc(N=NC(C#N)C#N)c1,95% (active)
12,CC(=O)Nc1nc(-c2ccccc2)cs1,23%
13,CC(C)c1cc([N+](=O)[O-])c(O)c([N+](=O)[O-])c1,92% (active)
14,CC(C)NC(=O)C(C)O (stereo not drawn),14%
15,CN(C)CNC(=S)S,99% (active)
16,CCCCNC(=O)C(C)O (stereo not drawn),23%
17,COc1cccc(NC(=O)c2c(SC)c(C#N)c(=O)n(N)c2N)c1,99% (active)
18,COc1ccc(/C(C#N)=C/c2cccc(N)c2)cc1,16%
19,CCCCC(CC)CNC(=O)CI (stereo not drawn),66%

# Experiment: NCI Yeast Anticancer Drug Screen. Data for the mec2-1 strain (AID 157)
# Conditions: S. cerevisiae mec2-1 strain, at 5.0 µM (retest, dose inferred, filed as 0.5), hits give high values
# In short: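 Growth inhibition is read against vehicle-treated controls after compound exposure of the mec2-1 yeast strain, which is defective in DNA damage repair or cell cycle control.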
row,Compound,growth inhibition
1,N#C/C(=N\O)C(N)=O,-3%
2,COc1ccc(C(N)=O)cc1,-3%
3,CC1=C(/C=C/C(C)=C/C(=O)O)C(C)(C)CCC1,-2%
4,CC(=O)Oc1c(Br)cc(Br)cc1C(OC(C)=O)OC(C)=O,8%
5,CCCCCCN(CCCCCC)CCCCCCCCCCCO,7%
6,COc1cccc(NC(=O)c2c(SC)n[nH]c2N)c1,38%
7,O=C(O)/C=C\C(=O)NNc1ccccc1,-2%
8,Oc1ccc(Cc2cccc(Cl)c2)c(O)c1,-7%
9,C=COC(=O)c1ccccc1C(=O)OCCCC,-2%
10,O=C(O)c1ccc(-c2ccccc2)cc1,0%
11,N#CC(c1ccccc1)C(c1ccccc1)c1ccccc1 (stereo not drawn),9%
12,CC(C)(C)c1cc([N+](=O)[O-])c(O)c([N+](=O)[O-])c1,11%
13,CSC(SC)=C(C#N)C(=O)Nc1cccc(Cl)c1,62%
14,CCOC(=O)C(NC(C)=O)C(=O)c1ccccc1 (stereo not drawn),-3%
15,O=[N+]([O-])/C=C/c1cccs1,33%
16,C/C(=N\Nc1ccc(Cl)cc1)C(=O)O,-2%
17,CC(=O)Nc1ccc(/C=N/NC(=S)NCC(C)C)cc1,2%
18,CCCCN(CCCC)C(=O)C(C)OC(C)=O (stereo not drawn),-4%
19,C=CCCCCCCCCC(=O)NN,-1%
20,C1CCC(CCCc2nn[nH]n2)CC1,-1%

row,Compound,growth inhibition
1,CSS(C)(=O)=O,6%
2,Clc1ccc(-n2ncc3c(Cl)nc(Cl)nc32)cc1,99% (active)
3,C(CCc1nn[nH]n1)CCC1CCCCC1,10%
4,Oc1ccc(/C=C/c2ccc(Cl)cc2)cc1,5%
5,Cc1ccc2[nH]cc(CC(=O)O)c2c1,97% (active)
6,CN(C)c1cc(N)c(Cc2c(N)cc(N(C)C)cc2Cl)c(Cl)c1,-2%
7,O=C1c2ccccc2-c2ccc(O)cc21,17%
8,CC(=O)Oc1ccc(OC(C)=O)c2c1CC=CC2,-1%
9,O=c1c2ccccc2ncn1O,1%
10,CC(C)(C)C(=O)CC(c1ccccc1)c1ccccc1,-1%
11,Cc1cccc(N=NC(C#N)C#N)c1,10%
12,CC(=O)Nc1nc(-c2ccccc2)cs1,-4%
13,CC(C)c1cc([N+](=O)[O-])c(O)c([N+](=O)[O-])c1,14%
14,CC(C)NC(=O)C(C)O (stereo not drawn),1%
15,CN(C)CNC(=S)S,97% (active)
16,CCCCNC(=O)C(C)O (stereo not drawn),0%
17,COc1cccc(NC(=O)c2c(SC)c(C#N)c(=O)n(N)c2N)c1,10%
18,COc1ccc(/C(C#N)=C/c2cccc(N)c2)cc1,3%
19,CCCCC(CC)CNC(=O)CI (stereo not drawn),-2%
